From PubChem
HT1080 IDH1KD tx – toxicity to HT-1080 IDH1 knockdown cells (counter line). HT-1080 IDH1 knockdown viability, ATP luminescence, 48 h. Potency, µM (top dose mostly 46.1 µM), most hits filed as cytotoxic. actives 2% (n = 360,000). AID 686971
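CellTiter-Glo luminescence after 48 h compound exposure at 37 degrees C of IDH1-knockdown HT-1080 cells in 5% FBS RPMI. %Activity scaled between DMSO wells and cell-free media wells, with curves fitted and assigned curve classes.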
IL-1B inflam inh – inhibitors of inflammasome signaling (IL-1 beta secretion); THP-1 LPS/ATP IL-1B secretion, AlphaLISA, 16 h; hits give low values; activity change, % at 57.5 µM; actives 4.7% (n = 360,000); in the data active means activity change below about -50%; inconclusive means mostly about -30% to -49%
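THP-1 cells pretreated 1 hr with compounds (up to 57.5 uM final), then stimulated with LPS (250 ng/mL final) plus ATP (1.25 mM final); secreted IL-1B measured by AlphaLISA after 16 hr, decreased signal indicating inhibition.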
DT40 TDP1 no CPT – qHTS for Inhibitors of human tyrosyl-DNA phosphodiesterase 1 (TDP1): qHTS in cells in absence of CPT; Potency, µM (titrated, usually from 46.2 µM), most hits filed as inhibitors; actives 15% (n = 420,000); DT40 Tdp1-/- hTDP1 cells, no CPT, ATP luminescence, 48 h; AID 686978, 2013; further: nearly all actives have a fitted effect of over 55% in size
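Seeded 400 DT40-hTDP1 cells/well (vehicle DMSO, no 20 nM CPT); pinned compounds; ≥48 hr at 37 °C; CellTiter-Glo luminescence as viability measure.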
DT40 TDP1 CPT – growth inhibition of DT40 Tdp1-/-;hTDP1 cells with camptothecin (screen for TDP1 inhibitors) | chicken DT40 Tdp1-/-;hTDP1 cells + 20 nM CPT, ATP luminescence, 48 h | Potency, µM (series often up to 46.2 µM), hits mostly inhibitors | actives 12% (n = 420,000); further: nearly all actives have a fitted effect of over 55% in size
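Chicken DT40 Tdp1-/- cells complemented with human TDP1, 400 cells/well, exposed to compounds plus 20 nM camptothecin for at least 48 h at 37 C; viability read as ATP content by CellTiter-Glo luminescence.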
HT1080-NT tox – kills 2HG-producing HT-1080-NT fibrosarcoma cells; actives 1.6% (n = 360,000); Potency, µM (doses to about 46.1 µM), most hits filed as cytotoxic; HT-1080-NT fibrosarcoma viability, CellTiter-Glo ATP luminescence, 48 h;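 further: NT is the 2HG producing partner of a matched IDH1 knockdown line; nearly all actives have a fitted effect of over 55% in size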
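Fibrosarcoma NT cells, 750 per well in 5% FBS RPMI, were exposed to compound for 48 hours. Viability: CellTiter-Glo luminescence.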
Hits are given with their value; i = inactive; ? = inconclusive; nt = no result shown; [ ] = another dose, or the depositor's remark. Hits are enriched below; roughly 19% of the tested compounds scored in any of these assays. Unless noted, the call rests on the fitted dose curve; in most records, active means well fitted curve in the direction sought with a large enough effect; inconclusive means small, poorly fitted or top-dose-only effect, or another doubt; inactive means no such curve, though single readings can be large; an effect the other way counts as inactive or inconclusive.

SMILES	HT1080 IDH1KD tx	IL-1B inflam inh	DT40 TDP1 no CPT	DT40 TDP1 CPT	HT1080-NT tox
CCCc1cc(=O)oc2c3c(cc(OCC(=O)NCCCn4ccnc4)c12)OC(C)(C)CC3	i	i	26µM	16µM	i
COc1ccc(OC)c(-c2cc(C(=O)NC(C)c3ccccc3)no2)c1 (stereo not drawn)	nt	nt	4.1µM	4.1µM	nt
COCCNc1ccc(S(=O)(=O)N2CCCC2)cn1	i	i	i	i	i
COc1ccccc1N1CCN(C(=O)CCN2C(=O)c3cccc4cccc(c34)C2=O)CC1	i	i	?	?	i
COc1ccc(-n2ncc(C(=O)NCCCN3CCCCC3)c2C2CCN(C(=O)OC(C)(C)C)CC2)cc1	nt	nt	18µM	18µM	nt
CC(C)OCC(O)CN1CCC(Cc2ccccc2)CC1 (stereo not drawn)	i	i	i	i	i
CCOc1cc(CNn2cnnc2)cc(Br)c1OCC(=O)NC(C)(C)C	i	i	i	i	i
COc1ccccc1C(=O)NCC(=O)N/N=C/c1ccncc1	i	i	i	i	i
Cc1ccccc1CSc1nc2c(c(=O)[nH]1)CCC2	i	i	i	?	i
CCOC(=O)c1cccc(NC(=O)c2cccs2)c1	i	i	15µM	23µM	i
COC1OC(O)C(NC(=O)C(F)(F)F)CC1O (stereo not drawn)	i	i	i	i	i
Cc1ccc(NC(=O)Cn2cnc3c(oc4ccccc43)c2=O)cc1Cl	nt	nt	i	i	nt
CCCn1c(NC(=O)c2ccccc2Br)nc2ccccc21	?	i	23µM	?	i
COc1cccc(/C=N/Nc2snc(SC)c2C#N)c1O	?	?	2.6µM	2.9µM	?
Cc1ccccc1Oc1ccc(-c2nc(N)nc(N)n2)cc1	i	i	?	i	i
O=c1c2ccccc2oc2cc(NCCCn3ccnc3)ccc12	i	i	?	?	i
CC(C)(CO)NCC(O)Cn1cc(C=O)c2ccccc21 (stereo not drawn)	i	i	i	i	i
Cc1cc(OCC(=O)NCCc2c[nH]c3ccccc23)c2c(C)cc(=O)oc2c1	i	-90	?	?	i
CC(C)(C)c1ccc(N/N=C(\C#N)S(=O)(=O)C(C)(C)C)cc1	?	?	?	4.6µM	23µM
CCC(C)[C@@H](NC(=O)OC(C)(C)C)c1nnc(S(=O)(=O)Cc2cccc(C)c2)o1 (stereo partly drawn)	i[9.24 µM]	-116	4.6µM	2.1µM	18µM
CCOC(=O)Cc1csc(NC(=O)COc2ccccc2)n1	i	i	i	i	10µM
O=C(Nc1ccc(F)cc1)N1CCCN(c2ccc(C(F)(F)F)cn2)CC1	?	i	?	?	i
COc1cc(S(=O)(=O)Nc2cccc(C)c2)ccc1NC(=O)c1ccncc1	i	i	13µM	?	i
N#CC(c1ccc(O)cc1)c1ncc(C(F)(F)F)cc1Cl (stereo not drawn)	i	i	i	i	i
CCOC(=O)c1c(-c2ccccc2)nc2c(C)cccn12	i	i	16.4µM	14.6µM	i
SMILES	HT1080 IDH1KD tx	IL-1B inflam inh	DT40 TDP1 no CPT	DT40 TDP1 CPT	HT1080-NT tox
C=C(C)CSc1nc2sc3c(c2c(=O)n1C1CCCCC1)CCN(C)C3	?	nt	6.5µM	5.8µM	i
COc1ccc(-n2c(=O)c(CCc3ccccc3)nc3cnc(N4CCNCC4)nc32)cc1	nt	nt	i	?	nt
CC(=O)c1ccc(N2CCN(c3ccc(C(N)=O)cc3[N+](=O)[O-])CC2)cc1	i	i	?	?	i
CCOC(=O)c1cc2c(=O)n3ccccc3nc2n(CC2CCCO2)c1=NC(=O)c1ccccc1OCC (stereo not drawn)	nt	nt	15µM	16µM	nt
C=CCN1C(=O)c2ccc(C(=O)N3CCN(S(=O)(=O)c4cccc([N+](=O)[O-])c4)CC3)cc2C1=O	i	i	i	i	i
CCOc1ncccc1C(=O)N1CCN(c2cccc(C)c2C)CC1	0.18µM	i	0.58µM	0.52µM	0.18µM
O=S(=O)(c1ccc2c(c1)OCCO2)N1CCN(c2nc(-c3ccccc3)nc3ccccc23)CC1	i	nt	?	?	i
Cc1ccc(/C=C2/SC(=S)N(CCC(=O)N3CCOCC3)C2=O)cc1	i	i	16µM	12µM	i
CCN(CC)CCn1c(=N)n(CC(O)COc2ccccc2)c2ccccc21 (stereo not drawn)	?	i	18.4µM	?	16.4µM
